Read-outs that look alike come from different tables or passages of the source.
What was measured:
Set-up in all cases: species or system human, MV4-11 + K-562 + COLO205 + SK-N-BE2 + OVCAR-8
[1] = test system: DCTPP1; conditions: read-out: apparent Kd; compound concentrations:100 nM and 1000 nM (sheet 'Samples'); n = 1
[2] = test system: NLK; conditions: read-out: apparent Kd, n = 1
[3] = test system: PDXK; conditions: read-out: apparent Kd; compound concentrations:100 nM and 1000 nM (sheet 'Samples'); n = 1
[4] = test system: PIK3C3; conditions: read-out: apparent Kd; compound concentrations:100 nM and 1000 nM (sheet 'Samples'); n = 1
[5] = test system: PIK3CB; conditions: read-out: apparent Kd; compound concentrations:100 nM and 1000 nM (sheet 'Samples'); n = 1
[6] = test system: PIK3CD; conditions: read-out: apparent Kd; compound concentrations:100 nM and 1000 nM (sheet 'Samples'); n = 1
[7] = test system: DDR1; conditions: read-out: apparent Kd; compound concentrations: 100 nM and 1000 nM (sheet 'Samples'), CATDS: 0.23686059185109401; n = 1
[8] = test system: DDR2; conditions: read-out: apparent Kd; compound concentrations: 100 nM and 1000 nM (sheet 'Samples'), CATDS: 0.144406437385246; n = 1
[9] = test system: FLT4; conditions: read-out: apparent Kd; compound concentrations: 100 nM and 1000 nM (sheet 'Samples'), CATDS: 0.67629550242263303; n = 1
[10] = test system: PDGFRB; conditions: read-out: apparent Kd; compound concentrations: 100 nM and 1000 nM (sheet 'Samples'), CATDS: 0.14329981050248; n = 1
[11] = test system: RET; conditions: read-out: apparent Kd, compound concentrations: 100 nM and 1000 nM (sheet 'Samples'), n = 1
[12] = test system: CSNK2A1;CSNK2A3; conditions: read-out: apparent Kd; compound concentrations: 100 nM and 1000 nM (sheet 'Samples'), CATDS: 8.5666768683209493E-2; n = 1
[13] = test system: CSNK2A2; conditions: read-out: apparent Kd; compound concentrations: 100 nM and 1000 nM (sheet 'Samples'), CATDS: 9.4804106529145699E-2; n = 1
[14] = test system: EPHA1; conditions: read-out: apparent Kd; compound concentrations: 100 nM and 1000 nM (sheet 'Samples'), CATDS: 0.11031803480288301; n = 1
[15] = test system: IRAK3; conditions: read-out: apparent Kd; compound concentrations: 100 nM and 1000 nM (sheet 'Samples'), CATDS: 0.28099060866519798; n = 1
[16] = test system: NTRK1; conditions: read-out: apparent Kd; compound concentrations: 100 nM and 1000 nM (sheet 'Samples'), CATDS: 8.3524015841862198E-2; n = 1
[17] = test system: PIP4K2C; conditions: read-out: apparent Kd, n = 1
[18] = test system: RIPK2; conditions: read-out: apparent Kd; compound concentrations: 100 nM and 1000 nM (sheet 'Samples'), CATDS: 0.49931357158944301; n = 1
[19] = test system: STK10; conditions: read-out: apparent Kd; compound concentrations: 100 nM and 1000 nM (sheet 'Samples'), CATDS: 9.3066944796260806E-2; n = 1
[20] = test system: TGFBR2; conditions: read-out: apparent Kd; compound concentrations: 100 nM and 1000 nM (sheet 'Samples'), CATDS: 0.10303622443246301; n = 1
[21] = test system: CSNK1D; conditions: read-out: apparent Kd; compound concentrations: 100 nM and 1000 nM (sheet 'Samples'), CATDS: 6.2224670805274301E-2; n = 1
[22] = test system: GAK; conditions: read-out: apparent Kd; compound concentrations: 100 nM and 1000 nM (sheet 'Samples'), CATDS: 0.103213597019934; n = 1
[23] = test system: GSK3B; conditions: read-out: apparent Kd; compound concentrations: 100 nM and 1000 nM (sheet 'Samples'), CATDS: 7.0776673864894807E-2; n = 1
[24] = test system: MAPK10; conditions: read-out: apparent Kd; compound concentrations: 100 nM and 1000 nM (sheet 'Samples'), CATDS: 9.6929032938047402E-2; n = 1
[25] = test system: MAPK14; conditions: read-out: apparent Kd, n = 1
[26] = test system: MAPK9; conditions: read-out: apparent Kd, n = 1
[27] = test system: MAPKAPK2; conditions: read-out: apparent Kd, n = 1
[28] = test system: PIK3CA; conditions: read-out: apparent Kd; compound concentrations: 100 nM and 1000 nM (sheet 'Samples'), CATDS: 0.21860301841360499; n = 1
[29] = test system: PRKD2; conditions: read-out: apparent Kd; compound concentrations: 100 nM and 1000 nM (sheet 'Samples'), CATDS: 7.4575323464079593E-2; n = 1
[30] = test system: PRKD3; conditions: read-out: apparent Kd; compound concentrations: 100 nM and 1000 nM (sheet 'Samples'), CATDS: 5.9438089075158997E-2; n = 1
[31] = test system: JAK2; conditions: read-out: apparent Kd; compound concentrations:100 nM and 1000 nM (sheet 'Samples'); n = 1
[32] = test system: MAPK8; conditions: read-out: apparent Kd; compound concentrations:100 nM and 1000 nM (sheet 'Samples'); n = 1
[33] = test system: DAPK3; conditions: read-out: apparent Kd; compound concentrations:100 nM and 1000 nM (sheet 'Samples'); n = 1
[34] = test system: EGFR; conditions: read-out: apparent Kd; compound concentrations:100 nM and 1000 nM (sheet 'Samples'); n = 1
[35] = test system: HSP90B1; conditions: read-out: apparent Kd; compound concentrations:100 nM and 1000 nM (sheet 'Samples'); n = 1
[36] = test system: IRAK1; conditions: read-out: apparent Kd; compound concentrations:100 nM and 1000 nM (sheet 'Samples'); n = 1
[37] = compound concentrations:100 nM and 1000 nM (sheet 'Samples')

Compound `O=c1cc(N2CCOCC2)nc2n(Cc3cccc(Cl)c3Cl)c(C3CC3)nn12` [GSK2358994A] has a potency estimated from few doses [1] of 1200 nM, a potency estimated from few doses [2, 37] of 2260 nM and a potency estimated from few doses [3] of 1950 nM. It also gave a potency estimated from few doses [4] of 9.02 nM, a potency estimated from few doses [5] of 3.64 nM and a potency estimated from few doses [6] of 14.2 nM.
`Cc1c2ccc(N(C)c3ccnc(Nc4cccc(S(N)(=O)=O)c4)n3)cc2nn1C.Cl` [GW771127A] gave a potency estimated from few doses [7] of 397 nM, a potency estimated from few doses [8] of 1670 nM and a potency estimated from few doses [9] of 51.7 nM. It also gave a potency estimated from few doses [10] of 1720 nM and a potency estimated from few doses ([11]; CATDS: 0.185315990587263) of 746 nM.
`COc1cc(Nc2nccc(Nc3ccc4c(C)n[nH]c4c3)n2)cc(OC)c1OC` [GW612286X] gave a potency estimated from few doses [12] of 1870 nM, a potency estimated from few doses [13] of 1370 nM and a potency estimated from few doses [14] of 909 nM. It also gave a potency estimated from few doses [15] of 122 nM, a potency estimated from few doses [16] of 2040 nM and a potency estimated from few doses ([17]; compound concentrations: 100 nM and 1000 nM (sheet 'Samples'), CATDS: 8.5254217094438201E-2) of 1900 nM. The potency estimated from few doses [18] was 46.6 nM, the potency estimated from few doses [19] was 1450 nM and the potency estimated from few doses [20] was 1090 nM.
`Cc1ccc2c(-c3ccnc(Nc4cccc(C(F)(F)F)c4)n3)c(-c3ccccc3)nn2n1` [GW829906X] was tested, and the potency estimated from few doses [21] was 2130 nM, the potency estimated from few doses [22] was 606 nM and the potency estimated from few doses [23] was 1440 nM. The potency estimated from few doses [24] was 688 nM, the potency estimated from few doses ([25]; compound concentrations: 100 nM and 1000 nM (sheet 'Samples'), CATDS: 8.8284377097412201E-2) was 839 nM and the potency estimated from few doses ([26]; compound concentrations: 100 nM and 1000 nM (sheet 'Samples'), CATDS: 0.22651523139433999) was 165 nM. It also gave a potency estimated from few doses ([27]; compound concentrations: 100 nM and 1000 nM (sheet 'Samples'), CATDS: 6.8776353647753294E-2) of 1560 nM, a potency estimated from few doses ([2]; compound concentrations: 100 nM and 1000 nM (sheet 'Samples'), CATDS: 6.7080565702130196E-2) of 1680 nM and a potency estimated from few doses [28] of 174 nM. For the same compound, the potency estimated from few doses [29] was 1250 nM, the potency estimated from few doses [30] was 2500 nM and the potency estimated from few doses ([11]; CATDS: 7.2475765263367006E-2) was 1350 nM.
In the case of `Cl.Cn1c(=O)c(Oc2ccc(F)cc2F)cc2cnc(NC3CCS(=O)(=O)CC3)nc21` [RO3308271-001], the potency estimated from few doses [1] is reported as 1310 nM, the potency estimated from few doses [31] is reported as 494 nM and the potency estimated from few doses [25, 37] is reported as 16.5 nM. The potency estimated from few doses [32] was 922 nM, the potency estimated from few doses [26, 37] was 212 nM and the potency estimated from few doses [27, 37] was 13.3 nM. The potency estimated from few doses [2, 37] was 1220 nM and the potency estimated from few doses [17, 37] was 1310 nM.
Work on `Cl.O=S1CCN(Cc2ccc(-c3ccc4ncnc(Nc5ccc(OCc6ccccc6)c(F)c5)c4c3)o2)CC1` [GW576924A] yielded a potency estimated from few doses [33] of 1760 nM, a potency estimated from few doses [34] of 28.8 nM and a potency estimated from few doses [35] of 1100 nM. The potency estimated from few doses [36] was 1540 nM.

— paper PMC11062922 (Nature Chemical Biology, 2023)
